CHX counter: affects cycloheximide protein synthesis inhibition readout, counter-screen; max response, %; cell reporter, cycloheximide protein synthesis inhibition counterscreen; hit rate 12% among 300,000; AID 2314; in the data active means max response mostly above about 13%, no sharp cut-off; inactive means mostly below about 14%; further: read at 38.3 µM for the half of the compounds with a filed dose; 0% is about no effect
LmPK inhibitor: LmPK (Leishmania mexicana) enzyme inhibition; Q27686; Potency, µM (titrated, usually from 57.5 µM), for the others: top-dose activity change, negative = inhibition, usual class: inhibitors; purified LmPK, Kinase-Glo ATP luminescence, 1 h; hit rate 0.37% among 290,000; further: potency means the concentration at half of the fitted maximal effect; on the % scale 0 is the no-effect control and ±100 the full control effect
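ATP generated from ADP (0.1 mM) and PEP (0.5 mM) by 0.1 nM LmPK over 1 h at room temperature (pH 7.2 imidazole buffer) was detected by coupled luciferase luminescence. Values were normalized to uninhibited and no-enzyme wells.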
FBPA Giardia inh: blocks Giardia fructose-bisphosphate aldolase activity. purified Giardia FBPA. Potency, µM (highest dose often 59.6 µM), inactives show top-dose activity, negative = inhibition, actives largely listed as inhibitors. A8B2U2. hit rate 0.71% among 290,000; further: potency means the concentration at half of the fitted maximal effect; on the % scale 0 is the no-effect control and ±100 the full control effect; nearly all actives have a fitted effect of over 55% in size
Target sequence (A8B2U2 whole entry, looked up): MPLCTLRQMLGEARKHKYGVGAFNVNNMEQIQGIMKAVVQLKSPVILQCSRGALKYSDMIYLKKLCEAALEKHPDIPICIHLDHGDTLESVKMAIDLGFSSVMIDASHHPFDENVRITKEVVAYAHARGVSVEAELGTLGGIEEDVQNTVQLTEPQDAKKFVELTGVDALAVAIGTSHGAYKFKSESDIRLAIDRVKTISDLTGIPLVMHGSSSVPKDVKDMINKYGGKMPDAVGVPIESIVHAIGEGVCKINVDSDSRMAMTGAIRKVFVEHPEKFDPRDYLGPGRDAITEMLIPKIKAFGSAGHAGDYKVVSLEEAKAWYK
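40 nM FBPA preincubated 10 min at RT with compound (up to 57.5 uM final), then substrate plus GAPDH/TPI/NAD/arsenate coupling and diaphorase/resazurin added. Fluorescence read after 20 min at RT, 525/598 nm.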
RE007 growth inh: less growth of the S. pombe RE007 Vpr strain; S. pombe RE007 Vpr strain, BacTiter-Glo ATP luminescence, 24 h; Potency, µM (highest dose often 92.2 µM), without a hit: at the highest dose activity change, negative = less growth, actives largely listed as inhibitors; hit rate 0.21% among 360,000; AID 651644; active means well fitted falling curve with a large enough effect; inconclusive means small, poorly fitted or top-dose-only effect; inactive means no such curve, though single readings can be large or run the other way; further: potency means the concentration at half of the fitted maximal effect; on the % scale 0 is the no-effect control and ±100 the full control effect; nearly all actives have a fitted effect of over 50% in size
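Fission yeast strain RE007, carrying one chromosomally integrated HIV-1 vpr copy, was seeded at OD 0.01 in PMG+AL medium with 23 nL pinned compound. After 24 h at 30 °C and 99% humidity, viability was read by BacTiter-Glo luminescence.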
TbPYK inhibitor: T. brucei pyruvate kinase inhibition; TbPYK enzyme, Kinase-Glo Plus ATP luminescence, 45 min; Potency, µM (highest dose often 76.8 µM), inactives show at the highest dose activity, negative = inhibition, usual class: inhibitors; AID 624173; Q57TT1; hit rate 0.12% among 410,000; further: potency means the concentration at half of the fitted maximal effect; on the % scale 0 is the no-effect control and ±100 the full control effect; nearly all actives have a fitted effect of over 50% in size
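Assay buffer: 50 mM TEA pH 7.2, 100 mM KCl, 10 mM MgCl2, 0.05% BSA, 0.01% Tween-20. Pyruvate kinase from T. brucei plus substrate met compound, then ADP (130 uM final). Luminescence was read post 45 min RT.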
Shiga inhibitor: Shiga toxin inhibition | Vero cells, Shiga toxin protein synthesis inhibition reporter | inhibition, % at 38.7 µM | hit rate 9.2% among 290,000; in the data active means inhibition mostly above about 28%, no sharp cut-off; inactive means mostly below about 43%; further: 0% is about no effect
* = called active by the depositor; ? = inconclusive; · = no result given. This excerpt belongs to a sample that is enriched for hits. Unless noted, the call rests on the fitted dose curve; in most records, active means well fitted curve in the direction sought with a large enough effect; inconclusive means small, poorly fitted or top-dose-only effect, or another doubt; inactive means no such curve, though single readings can be large; an effect the other way counts as inactive or inconclusive.

SMILES | CHX counter | LmPK inhibitor | FBPA Giardia inh | RE007 growth inh | TbPYK inhibitor | Shiga inhibitor
N/C(=N\OC(=O)c1ccccc1Cl)c1ccncc1 | 17* | 1% | -9% | ? | -1% | 71*
COc1ccc(-c2ccc3c(N)c(C(=O)NCc4ccc(Cl)cc4)sc3n2)cc1 | · | · | · | · | 4% | ·
Cc1nc(-c2coc3cc(OCC(=O)O)ccc3c2=O)cs1 | -2 | ? | 1% | -28% | -9% | -16
Cc1ccc(-c2cc(-c3ccccc3)no2)cc1 | · | · | · | -4% | -8% | ·
O=C(Nc1nc2c(s1)CCCC2)C1COc2ccccc2O1 (configuration not stated) | 38* | -13% | -1% | -24% | -4% | 45*
CS(=O)(=O)C1=NSC2=NC(=O)/C(=C\c3ccc(OS(=O)(=O)c4ccccc4)cc3)C(=N)N21 | 16* | -10% | · | 2% | 4% | 34*
N/C(=N\OC(=O)c1ccccc1Cl)c1cccnc1 | 38* | ? | 4% | 20µM* | -1% | 61*
CC(C)N(CCC(=O)c1ccc2ccccc2c1)Cc1ccccc1 | · | · | 12% | 4µM* | 0% | ·
Cc1ccc(C(=O)OCC(=O)NC2CCCC2)cc1C | 22* | -4% | 4% | 27% | 2% | 54*
CCc1ccc(C(=O)Nc2cc(C)on2)o1 | 25 | -5% | 8% | -10% | 6% | 89*
S=C1SCN(Cc2ccco2)CN1Cc1ccco1 | 1 | -6% | ? | 35µM* | -9% | -5
CCOC(=O)c1cccc(NC(=O)c2ccccc2C)c1 | 18 | 3% | -1% | 2% | 2% | 6
C/C(=N\Nc1ccc(F)cc1F)c1cccs1 | 35* | -9% | -4% | · | · | 64
CCCCC(=O)N1CCc2cc(OC)c(OC)cc2C1COc1ccc(OC)cc1 (configuration not stated) | · | · | · | · | 2% | ·
N#C/C(=C\c1ccc(Cl)cc1)c1nc2ccccc2[nH]1 | · | · | · | · | 2% | ·
Cc1cc(C)c(NC(=O)CSc2nc3c([nH]c4ccccc43)c(=O)n2C)c(C)c1 | · | · | · | · | -2% | ·
CSC1=NCCN1C(=O)c1ccc(Br)o1 | 39* | 9% | 1% | 4% | -4% | 92*
COc1ccc(-n2cc(-c3ccccc3)nc2SCC(=O)Nc2ccccc2)cc1Cl | · | · | · | · | -7% | ·
COCCc1nc2ccc(C(=O)N3CCCC(CCCO)C3)cc2o1 (configuration not stated) | 15 | 2% | 4% | -1% | -2% | 4
N/C(=N\OC(=O)c1ccccc1)c1cccnc1 | 47* | ? | -1% | -16% | -8% | 66*
COc1cc2ccccc2cc1C(=O)NCC(c1cccs1)N(C)C (configuration not stated) | 37* | -3% | -1% | 14% | 2% | 87*
Cc1[nH]c2ccccc2c1/C=N/NC(=O)CCC(=O)Nc1ccccc1 | -1 | 7% | -10% | 9% | 4% | 11
CCCCNC(=S)N=Nc1c(O)[nH]c2ccccc12 | 16 | 5% | 0% | -6% | 1% | 118*
CC1(CC(=O)Nc2ccccc2)NC(=S)N(c2ccccc2)N1 (configuration not stated) | 24* | -14% | ? | 0% | -14% | 44*
COC(=O)c1cc2c(s1)-c1ccccc1OC2 | 28* | -3% | 2% | -19% | -4% | 64*
SMILES | CHX counter | LmPK inhibitor | FBPA Giardia inh | RE007 growth inh | TbPYK inhibitor | Shiga inhibitor
COc1ccc(CCNc2ncnc3c2cnn3-c2cc(Cl)ccc2C)cc1 | · | · | · | · | 6% | ·
O=C(C1CC(c2ccccc2O)=NO1)N1CCC2(CC1)OCCO2 (configuration not stated) | 25* | 2% | -5% | 5% | -4% | 55
COc1cccc(C=Nc2cc(C)cc(C)c2)c1O | -3 | -15% | -1% | -7% | 1% | -9
COc1cc(C2NC(=S)NC3=C2CCc2ccccc23)cc(OC)c1OC (configuration not stated) | -1 | 3% | -6% | -4% | -16% | -17
O=C(CN1C(=O)S/C(=C\C=C\c2ccccc2)C1=O)Nc1cccc(O)c1 | 34* | 2% | -3% | 1% | -5% | 38*
COc1ccc(OCC(=O)O/N=C(\N)c2ccc(OC)c(OC)c2)cc1 | -1 | -1% | 0% | -27% | 2% | 30
Cc1c(C)n(C)c2ccc(C(=O)NCCc3ccco3)cc12 | 39* | 0% | 1% | -18% | 6% | 69*
O=C(c1ccccc1)c1ccc(OCCCN2CCCC2)cc1 | 28* | -7% | -13% | 13% | 9% | 44*
CCCc1cc(=O)[nH]c(SCc2nc(-c3ccc(OC)cc3)no2)n1 | · | · | · | · | 5% | ·
Cc1cc2nc3c(=O)n(C)c(=O)n(C)c3nc2cc1N=CN(C)C | · | · | · | · | -10% | ·
CCCNC(=O)C1CCC(Cn2c(=O)c3sccc3n(CC(=O)Nc3ccccc3C)c2=O)CC1 (configuration not stated) | · | · | · | · | 2% | ·
Cc1cccc(NC(=O)c2ccc(NCC3CCCO3)c([N+](=O)[O-])c2)c1 (configuration not stated) | 19* | 6% | 1% | -18% | -6% | 2
CCc1cccc(NC(=O)Cc2ccc(OC)c(OC)c2)c1 | -2 | 3% | 4% | -10% | -3% | -4
CCn1c(-c2ccccn2)nc2cc(S(=O)(=O)N(C)C)ccc21 | 17* | -2% | 9% | 15% | -5% | 40
Cc1ccc(-n2nc3ccc(N)cc3n2)cc1 | 28* | -1% | -23% | -10% | 17% | 95
O=C(C1CCCN(Cc2cccnc2)C1)N1CCCCC1 (configuration not stated) | 22* | -7% | ? | 35% | -18% | -13
CCN(CC)CCCNC(=O)c1ccc2c(c1)NC(=O)C(CS(=O)(=O)Cc1cccc(Br)c1)N2 (configuration not stated) | · | · | · | · | 1% | ·
CCCCOc1ccc(C2CC(=O)NC2=O)cc1 (configuration not stated) | 36* | -1% | -5% | 26% | 5% | 67*
COc1ccc(CC(=O)Nc2nc3c(s2)CCCC3)cc1 | · | · | · | · | 2% | ·
Cc1cc(C)c(S(=O)(=O)Nc2cc(Cl)c3oc4c(c3c2)C(=O)CCC4)cc1C | · | · | · | · | 1% | ·
Cc1ccc(S(=O)(=O)N(C)c2ccc(C(=O)Nc3ccccn3)cc2)cc1 | · | · | · | 7% | -7% | ·
CC(=O)Nc1cccc(-c2nnc(-c3ccccc3)o2)c1 | 45* | -6% | 5% | -11% | 4% | 106*
CCOC(=O)c1c(C)[nH]c(C)c1S(=O)(=O)N(C)CC(=O)Nc1ccc(C)cc1C | · | · | · | · | 4% | ·
Cc1cccnc1NC(=S)Nc1ccc(Cl)c(Cl)c1 | 32* | -2% | -13% | -13% | -3% | 103*
O=C(Cc1ccccc1)NCCc1cn2ccsc2n1 | -3 | 2% | -2% | -4% | 0% | -7
COc1ccc(CCNC(=O)c2ccc(N(C)S(=O)(=O)c3ccc(C)cc3)cc2)cc1 | -3 | 2% | -7% | 8% | 2% | -3
Cc1cc(C)cc(NS(=O)(=O)c2ccc3c(c2)CCCN3C(=O)C2CCC2)c1 | · | · | · | · | 0% | ·

Screening results deposited in PubChem BioAssay by National Center for Advancing Translational Sciences (NCATS).
